Measurements as given in ChEMBL document CHEMBL2218924, “A broad activity screen in support of a chemogenomic map for kinase signalling research and drug discovery” (Biochem J, 2013).

Target: Fibroblast growth factor receptor 3 (Homo sapiens) (UniProt P22607)
Settings: at 1 µM

Fibroblast growth factor receptor 3 (Homo sapiens), sequence (P22607 23-806 limits assumed): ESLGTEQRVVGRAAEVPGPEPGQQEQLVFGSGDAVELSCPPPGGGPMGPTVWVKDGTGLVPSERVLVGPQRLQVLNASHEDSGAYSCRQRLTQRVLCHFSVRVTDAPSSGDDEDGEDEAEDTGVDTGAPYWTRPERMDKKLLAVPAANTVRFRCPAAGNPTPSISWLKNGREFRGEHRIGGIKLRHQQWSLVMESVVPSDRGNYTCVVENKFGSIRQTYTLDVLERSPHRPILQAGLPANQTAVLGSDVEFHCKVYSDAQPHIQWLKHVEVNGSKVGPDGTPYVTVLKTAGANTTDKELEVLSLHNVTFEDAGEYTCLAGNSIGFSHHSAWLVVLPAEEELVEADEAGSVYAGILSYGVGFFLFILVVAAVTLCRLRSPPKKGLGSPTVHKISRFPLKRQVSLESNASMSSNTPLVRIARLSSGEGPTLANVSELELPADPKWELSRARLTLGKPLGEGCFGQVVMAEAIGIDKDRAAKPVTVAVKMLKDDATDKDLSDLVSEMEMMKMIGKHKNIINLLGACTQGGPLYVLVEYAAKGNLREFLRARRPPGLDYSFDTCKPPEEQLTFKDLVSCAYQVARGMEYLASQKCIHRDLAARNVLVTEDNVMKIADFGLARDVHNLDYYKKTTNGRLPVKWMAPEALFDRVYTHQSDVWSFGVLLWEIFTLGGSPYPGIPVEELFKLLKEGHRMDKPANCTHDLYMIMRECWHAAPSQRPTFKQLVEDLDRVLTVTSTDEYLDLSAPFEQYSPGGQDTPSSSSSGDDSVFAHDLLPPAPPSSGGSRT

Row | SMILES | residual activity [%]
1 | Nc1nc(Nc2ccc(S(N)(=O)=O)cc2)nn1C(=O)c1c(F)cccc1F | 29
2 | COc1ccc(CNC(=O)Nc2ncc([N+](=O)[O-])s2)cc1 | 112
3 | COc1ccc(-c2cnc3c(-c4ccsc4)cnn3c2)cc1 | 93
4 | CC(C)[C@H](CO)Nc1nc(Nc2cc(N)cc(Cl)c2)c2ncn(C(C)C)c2n1 | 92
5 | COc1cc2ncnc(Nc3cccc(Cl)c3)c2cc1OC | 104
6 | O=C(O)/C=C/c1cc(Br)c(Br)c(Br)c1Br | 103
7 | COc1ccc2c(c1)c(C1=C(c3c[nH]c4ccccc34)C(=O)NC1=O)cn2CCCN(C)C | 63
8 | COc1cc2c(cc1OC)-c1n[nH]c(Nc3cccc(F)c3)c1C2 | 111
9 | Nc1ncnc2[nH]nc(Nc3ccc(F)cc3)c12 | 113
10 | O=c1c(-c2ccc(F)cc2)c(-c2ccncc2)[nH]n1-c1ccc(Cl)cc1 | 123
11 | O=c1cc(N2CCOCC2)oc2c(-c3ccccc3)cccc12 | 101
12 | O=C1Cc2c([nH]c3ccc([N+](=O)[O-])cc23)-c2ccccc2N1 | 125

Target: Fibroblast growth factor receptor 3 (Homo sapiens) (UniProt P22607)
Settings: at 10 µM

Row | SMILES | residual activity [%]
13 | O=S(=O)(NCCNC/C=C/c1ccc(Br)cc1)c1cccc2cnccc12 | 80
14 | Nc1nc(Nc2ccc(S(N)(=O)=O)cc2)nn1C(=O)c1c(F)cccc1F | 4
15 | COc1ccc(CNC(=O)Nc2ncc([N+](=O)[O-])s2)cc1 | 113
16 | COc1cc2nccc(Oc3ccc(NC(=O)Nc4cc(C)on4)c(Cl)c3)c2cc1OC | 28
17 | COc1ccc(-c2cnc3c(-c4ccsc4)cnn3c2)cc1 | 124
18 | CC(C)[C@H](CO)Nc1nc(Nc2cc(N)cc(Cl)c2)c2ncn(C(C)C)c2n1 | 20
19 | COc1cc2ncnc(Nc3cccc(Cl)c3)c2cc1OC | 74
20 | O=C(O)/C=C/c1cc(Br)c(Br)c(Br)c1Br | 99
21 | COc1ccc2c(c1)c(C1=C(c3c[nH]c4ccccc34)C(=O)NC1=O)cn2CCCN(C)C | 13
22 | COc1cc2c(cc1OC)-c1n[nH]c(Nc3cccc(F)c3)c1C2 | 67
23 | O=c1cc(N2CCOCC2)oc2c(-c3ccccc3)cccc12 | 73
24 | O=C1Cc2c([nH]c3ccc([N+](=O)[O-])cc23)-c2ccccc2N1 | 109
25 | CN([C@@H](Cc1ccc(OS(=O)(=O)c2cccc3cnccc23)cc1)C(=O)N1CCN(c2ccccc2)CC1)S(=O)(=O)c1cccc2cnccc12 | 58
26 | CSc1nc(-c2ccc(F)cc2)c(-c2ccnc(NC(C)c3ccccc3)c2)[nH]1 (stereo unspecified) | 78

Target: Fibroblast growth factor receptor 4 (Homo sapiens) (UniProt P22455)
Settings: at 1 µM

Fibroblast growth factor receptor 4 (Homo sapiens), sequence (P22455 22-802 limits assumed): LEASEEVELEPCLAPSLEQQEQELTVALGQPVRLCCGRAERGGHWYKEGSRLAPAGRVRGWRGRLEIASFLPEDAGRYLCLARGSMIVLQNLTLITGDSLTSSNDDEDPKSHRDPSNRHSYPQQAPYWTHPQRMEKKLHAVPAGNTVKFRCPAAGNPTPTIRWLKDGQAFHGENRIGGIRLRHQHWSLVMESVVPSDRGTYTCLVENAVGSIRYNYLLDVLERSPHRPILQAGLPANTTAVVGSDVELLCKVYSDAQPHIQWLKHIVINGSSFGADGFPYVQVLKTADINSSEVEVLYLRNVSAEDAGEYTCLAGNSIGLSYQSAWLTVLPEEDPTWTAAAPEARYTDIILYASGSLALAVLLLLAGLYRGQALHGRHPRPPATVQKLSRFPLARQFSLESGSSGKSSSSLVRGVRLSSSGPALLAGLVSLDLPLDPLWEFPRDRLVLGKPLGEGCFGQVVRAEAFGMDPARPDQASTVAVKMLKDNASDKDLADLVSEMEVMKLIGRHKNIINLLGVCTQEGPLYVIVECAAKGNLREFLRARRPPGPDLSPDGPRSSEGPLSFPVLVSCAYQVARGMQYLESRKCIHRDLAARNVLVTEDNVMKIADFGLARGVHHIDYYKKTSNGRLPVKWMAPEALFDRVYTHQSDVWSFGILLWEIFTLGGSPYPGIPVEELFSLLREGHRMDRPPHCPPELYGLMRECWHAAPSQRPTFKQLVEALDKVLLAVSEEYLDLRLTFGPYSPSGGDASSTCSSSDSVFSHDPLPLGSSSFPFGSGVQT

Row | SMILES | residual activity [%]
27 | COc1ccc(COc2ccc(Cc3cnc(N)nc3N)cc2OC)cc1 | 131
28 | Nc1nc(Nc2ccc(S(N)(=O)=O)cc2)nn1C(=O)c1c(F)cccc1F | 99
29 | Nc1n[nH]c2nc3ccccc3nc12 | 120
30 | COc1cc2nccc(Oc3ccc(NC(=O)Nc4cc(C)on4)c(Cl)c3)c2cc1OC | 76
31 | NC(=O)c1ccc(-c2nc(-c3ccc4c(c3)OCCO4)c(-c3ccccn3)[nH]2)cc1 | 122
32 | COc1ccc2c(c1)c(C1=C(c3c[nH]c4ccccc34)C(=O)NC1=O)cn2CCCN(C)C | 120
33 | COc1cc2c(cc1OC)-c1n[nH]c(Nc3cccc(F)c3)c1C2 | 117
34 | Nc1ncnc2[nH]nc(Nc3ccc(F)cc3)c12 | 98
35 | CCCC(=O)Oc1ccc2[nH]c(C(=O)c3cc4ccccc4[nH]3)cc2c1 | 125
36 | N#C/C(=C1/Nc2ccccc2S1)c1ccnc(NCCc2cccnc2)n1 | 117
37 | O=C1Cc2c([nH]c3ccc([N+](=O)[O-])cc23)-c2ccccc2N1 | 112
38 | CC(C)(C)c1nc2c3ccc(F)cc3c3c(=O)[nH]ccc3c2[nH]1 | 119
39 | O=C(Nc1nc2ccccc2n1CCN1CCOCC1)c1cccc([N+](=O)[O-])c1 | 114

Target: Fibroblast growth factor receptor 4 (Homo sapiens) (UniProt P22455)
Settings: at 10 µM

Row | SMILES | residual activity [%]
40 | Nc1nc(Nc2ccc(S(N)(=O)=O)cc2)nn1C(=O)c1c(F)cccc1F | 66
41 | O=C(NC(NC(=S)Nc1ccc(F)c([N+](=O)[O-])c1)C(Cl)(Cl)Cl)C(c1ccccc1)c1ccccc1 (stereo unspecified) | 83
42 | COc1cc2nccc(Oc3ccc(NC(=O)Nc4cc(C)on4)c(Cl)c3)c2cc1OC | 31
43 | CC(C)[C@H](CO)Nc1nc(Nc2cc(N)cc(Cl)c2)c2ncn(C(C)C)c2n1 | 88
44 | O=C(O)/C=C/c1cc(Br)c(Br)c(Br)c1Br | 96
45 | NC(=O)c1ccc(-c2nc(-c3ccc4c(c3)OCCO4)c(-c3ccccn3)[nH]2)cc1 | 95
46 | COc1cc2c(cc1OC)-c1n[nH]c(Nc3cccc(F)c3)c1C2 | 101
47 | CCCC(=O)Oc1ccc2[nH]c(C(=O)c3cc4ccccc4[nH]3)cc2c1 | 86
48 | O=c1cc(N2CCOCC2)oc2c(-c3ccccc3)cccc12 | 70
49 | N#C/C(=C1/Nc2ccccc2S1)c1ccnc(NCCc2cccnc2)n1 | 67
50 | O=C1Cc2c([nH]c3ccc([N+](=O)[O-])cc23)-c2ccccc2N1 | 102
51 | CSc1nc(-c2ccc(F)cc2)c(-c2ccnc(NC(C)c3ccccc3)c2)[nH]1 (stereo unspecified) | 78
